Laboratory results from the supplement of paper PMC9262897, “Low-cost anti-mycobacterial drug discovery using engineered E. coli” (Nature Communications, 2022).
Structures can show the parent of a compound that is named as a salt. ± gives the standard deviation of the averaged measurements.

These molecules were tested on E. coli TESEC Mtb Alr (assay: growth (OD600 after 10 h); higher = more growth (less inhibition)). Conditions: arabinose 10000 nM; compound 0.1 mM; raw OD600 reference: median of DMSO wells 0.264, cell-free background 0.041.
Description: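 TESEC Mtb Alr E. coli, or the Alr+ wild-type control, in 384-well plates with Prestwick library compounds at 0.1 mM and 1% DMSO, across arabinose induction levels of 1E3 to 1E7 nM. Growth is read as OD600 after 10 h at 37 °C in triplicate biological replicates.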
Work on `CN1CCc2c(c3ccccc3n2Cc2ccccc2)C1` [Mebhydroline 1,5-naphtalenedisulfonate] yielded a growth of 0.267 ± 0.012.
`C[C@@H](O[C@H]1OCCN(Cc2n[nH]c(=O)[nH]2)[C@H]1c1ccc(F)cc1)c1cc(C(F)(F)F)cc(C(F)(F)F)c1` [Aprepitant] gave a growth of 0.116 ± 0.033.
Molecule `COc1cccc(N(C)C(=S)Oc2ccc3c(c2)CCCC3)n1` [Liranaftate] has a growth of 0.2888 ± 0.0012.
For `Oc1c(Cl)cc(Cl)c(Cl)c1Cc1c(O)c(Cl)cc(Cl)c1Cl` [Hexachlorophene], the growth was 0.0445 ± 0.00086.
`CC1(C)S[C@@H]2[C@H](NC(=O)[C@H](N)c3ccccc3)C(=O)N2[C@H]1C(=O)O` [Ampicillin trihydrate] was tested, and the growth was 0.253 ± 0.013.
`CCC(=O)O[C@]1(C(=O)SCF)[C@H](C)C[C@H]2[C@@H]3C[C@H](F)C4=CC(=O)C=C[C@]4(C)[C@@]3(F)[C@@H](O)C[C@@]21C` [Fluticasone propionate] gave a growth of 0.274 ± 0.021.
With `CCCC(=O)Nc1ccc(OCC(O)CNC(C)C)c(C(C)=O)c1` (stereo not given) [Acebutolol hydrochloride] the growth was 0.257 ± 0.0087.
`CC(C)(C)NC[C@H](O)COc1cccc2c1CCCC2=O` [(-) -Levobunolol hydrochloride] was tested, and the growth was 0.253 ± 0.0095.
`COC(=O)CCc1ccc(OCC(O)CNC(C)C)cc1` (stereo not given) [Esmolol hydrochloride] gave a growth of 0.2542 ± 0.00042.
Work on `O=c1[nH]cnc2c1ncn2[C@H]1CC[C@@H](CO)O1` [Didanosine] yielded a growth of 0.27 ± 0.0051.
Molecule `C[C@@H]1CCC[C@H](C)N1NC(=O)c1ccc(Cl)c(S(N)(=O)=O)c1` [Clopamide] has a growth of 0.251 ± 0.0061.
With `CCCc1nn(C)c2c(=O)[nH]c(-c3cc(S(=O)(=O)N4CCN(C)CC4)ccc3OCC)nc12` [Sildenafil] the growth was 0.275 ± 0.014.
`O=C1[C@H]2CCCC[C@H]2C(=O)N1CCCCN1CCN(c2nsc3ccccc23)CC1` [Perospirone] gave a growth of 0.257 ± 0.0052.
Molecule `CN1CCCC(CC2c3ccccc3Sc3ccccc32)C1` (stereo not given) [Metixene hydrochloride] has a growth of 0.0424 ± 0.00036.
Molecule `C[C@H]1O[C@H](O[C@H]2[C@H](O)[C@@H](O)[C@@H](O[C@@H]([C@H](O)[C@@H](O)C=O)[C@H](O)CO)O[C@@H]2CO)[C@H](O)[C@@H](O)[C@@H]1N[C@H]1C=C(CO)[C@@H](O)[C@H](O)[C@H]1O` [Acarbose] has a growth of 0.25 ± 0.005.
For `O=C(Oc1cccc2cccnc12)c1ccccc1` [Benzoxiquine], the growth was 0.28 ± 0.0036.
Work on `O=P(O)(O)C(O)(Cn1ccnc1)P(=O)(O)O` [Zoledronic acid hydrate] yielded a growth of 0.278 ± 0.0062.
`Clc1ccc(COC(Cn2ccnc2)c2ccc(Cl)cc2Cl)c(Cl)c1` (stereo not given) [Miconazole] was tested, and the growth was 0.03953 ± 0.00021.
Work on `CC[N+](CC)(CC)CCC(O)(c1ccccc1)C1CCCCC1` (stereo not given) [Tridihexethyl chloride] yielded a growth of 0.2775 ± 0.0026.
For `COc1ccc(-c2ccc3cc(C(=O)O)ccc3c2)cc1C12CC3CC(CC(C3)C1)C2` [Adapalene], the growth was 0.26 ± 0.0041.
`CC1=Nc2ccc(Cl)cc2S(=O)(=O)N1` [Diazoxide] gave a growth of 0.271 ± 0.0032.
With `COCCCOc1ccnc(C[S+]([O-])c2nc3ccccc3[nH]2)c1C` (stereo not given) [Rabeprazole Sodium salt] the growth was 0.262 ± 0.011.
In the case of `O=C(O)c1cc(/N=N/c2ccc(S(=O)(=O)Nc3ccccn3)cc2)ccc1O` [Sulfasalazine], the growth is reported as 0.254 ± 0.0054.
`Cc1c(O)c(=O)n(-c2ccccc2)n1C` [Antipyrine, 4-hydroxy] was tested, and the growth was 0.252 ± 0.0096.
Work on `C[C@]12C[C@H](O)[C@H]3[C@@H](CCC4=CC(=O)CC[C@@]43C)[C@@H]1CC[C@@H]2C(=O)CO` [Corticosterone] yielded a growth of 0.252 ± 0.011.
In the case of `CC(CN(C)C)CN1c2ccccc2Sc2ccccc21` (stereo not given) [Trimeprazine tartrate], the growth is reported as 0.255 ± 0.0092.
In the case of `C[C@@H]1C[C@H]2[C@@H]3C[C@H](F)C4=CC(=O)C=C[C@]4(C)[C@@]3(F)[C@@H](O)C[C@]2(C)[C@@]1(O)C(=O)COC(=O)C(C)(C)C` [Flumethasone pivalate], the growth is reported as 0.267 ± 0.017.
For `COc1cc(C)c(/C=C/C(C)=C/C=C/C(C)=C/C(=O)O)c(C)c1C` [Acitretin], the growth was 0.127 ± 0.0023.
`CC(=O)OCC1=C(C(=O)O)N2C(=O)[C@@H](NC(=O)Cc3cccs3)[C@H]2SC1` [Cephalothin sodium salt] was tested, and the growth was 0.209 ± 0.0072.
`CC(C)NCC(O)c1ccc(O)c(O)c1` (single isomer, unassigned; (+)) [(+)-Isoproterenol (+)-bitartrate salt] gave a growth of 0.2493 ± 0.0013.
In the case of `CCC1(c2ccccc2)C(=O)NCNC1=O` [Primidone], the growth is reported as 0.255 ± 0.0076.
For `CC(C)(C)C(=O)OCOC(=O)[C@@H]1N2C(=O)[C@@H](/N=C/N3CCCCCC3)[C@H]2SC1(C)C` [Pivmecillinam hydrochloride], the growth was 0.282 ± 0.0063.
For `CC(C)N1CCN(c2ccc(OCC3COC(Cn4cncn4)(c4ccc(Cl)cc4Cl)O3)cc2)CC1` (stereo not given) [Terconazole], the growth was 0.266 ± 0.0048.
In the case of `Cc1cc(C(C)(C)C)c(O)c(C)c1CC1=NCCN1` [Oxymetazoline hydrochloride], the growth is reported as 0.263 ± 0.014.
Molecule `Cc1ccc(O)c([C@H](CCN(C(C)C)C(C)C)c2ccccc2)c1` [Tolterodine tartrate] has a growth of 0.283 ± 0.0087.
`CN1CCCN(C(c2ccccc2)c2ccc(Cl)cc2)CC1` (stereo not given) [Homochlorcyclizine dihydrochloride] gave a growth of 0.169 ± 0.0051.
With `NC[C@H]1CC[C@H](C(=O)O)CC1` [Tranexamic acid] the growth was 0.282 ± 0.0046.
Molecule `Cc1cc(-c2ccccc2)nnc1NCCN1CCOCC1` [Minaprine dihydrochloride] has a growth of 0.25 ± 0.0072.
For `COc1ccc(C[C@@H]2c3cc(OC)c(OC)cc3CC[N@+]2(C)CCC(=O)OCCCCCOC(=O)CC[N@@+]2(C)CCc3cc(OC)c(OC)cc3[C@H]2Cc2ccc(OC)c(OC)c2)cc1OC` [Cisatracurium besylate], the growth was 0.242 ± 0.014.
`N#Cc1cc(NC(=O)C(=O)O)c(Cl)c(NC(=O)C(=O)O)c1` [Lodoxamide] was tested, and the growth was 0.2862 ± 0.0018.
